# Source: PubChem (National Center for Advancing Translational Sciences (NCATS))
# ELG1 genotox – genotoxicity induction in ELG1-luciferase HEK293T cells | HEK293T ELG1-luciferase reporter, luminescence, 16 h | Potency, µM (doses to about 46 µM), for inactives: at the highest dose activity change, positive = activation, hits mostly activators | actives 1.3% (n = 330,000); further: % of control where 0% means no effect; nearly all actives have a fitted effect of over 60% in size
#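 Genotoxic stress is detected as increased luminescence from luciferase-tagged ELG1 in HEK293T cells, measured with ONE-Glo after a 16 hr treatment at 37 °C.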
# KinaseGlo FLuc – Kinase-Glo luciferase inhibition (counter-screen). Q27757. Kinase-Glo luciferase, ATP luminescence, 8 min. Potency, µM (series often up to 38.3 µM), without a hit: top-dose activity change, negative = inhibition, usual class: inhibitors. actives 0.28% (n = 200,000); further: on the % scale 0 is the no-effect control and ±100 the full control effect; nearly all actives have a fitted effect of over 60% in size
#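 Substrate mix (final 50 mM imidazole pH 7.2, 50 mM KCl, 7 mM MgCl2, 10 uM ATP, 0.01% Tween 20, 0.05% BSA) plus pin-tool compound, then Kinase-Glo detection mix; 8 min ambient, luminescence read.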
# NPC1 prom act – NPC1 promoter activation | Huh7 NPC1 promoter luciferase reporter, 24 h | Potency, µM (highest dose often 9.22 µM), without a hit: at the top dose activation, usual class: activators | actives 2.4% (n = 320,000) | AID 485313; further: % of control where 0% means no effect; nearly all actives have a fitted effect of over 60% in size
#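 In 1536-well qHTS, Huh7 cells harboring an NPC1 promoter–luciferase construct received compound for 24 h; activation was quantified by luminescence following luciferase reagent addition.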
# FLuc modulator – counter-screen for miR-21 project: firefly luciferase inhibitors or activators. purified FLuc, Km substrates, luminescence inhibition. actives 6.9% (n = 360,000). Potency, µM (top dose mostly 57.5 µM), for inactives: top-dose activity change, negative = inhibition, most hits filed as inhibitors. P08659;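 further: plate controls were vehicle for no effect and reference inhibitor for full effect; nearly all actives have a fitted effect of over 55% in size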
# Target sequence (P08659 whole entry, looked up): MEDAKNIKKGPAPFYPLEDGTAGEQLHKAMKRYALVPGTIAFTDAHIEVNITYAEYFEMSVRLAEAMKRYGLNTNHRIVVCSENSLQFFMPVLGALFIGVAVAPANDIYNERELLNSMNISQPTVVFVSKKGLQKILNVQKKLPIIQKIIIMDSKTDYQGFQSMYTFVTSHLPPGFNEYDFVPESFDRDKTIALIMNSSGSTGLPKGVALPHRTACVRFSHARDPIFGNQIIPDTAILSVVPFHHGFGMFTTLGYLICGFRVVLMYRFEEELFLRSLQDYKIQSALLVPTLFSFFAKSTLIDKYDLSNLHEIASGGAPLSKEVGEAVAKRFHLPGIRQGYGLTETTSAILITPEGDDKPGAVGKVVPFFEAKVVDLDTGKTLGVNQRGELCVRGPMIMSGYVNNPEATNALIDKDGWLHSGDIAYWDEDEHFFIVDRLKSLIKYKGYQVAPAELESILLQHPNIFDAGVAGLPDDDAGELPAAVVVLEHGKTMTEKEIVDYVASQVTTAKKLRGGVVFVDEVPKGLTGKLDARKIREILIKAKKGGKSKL
#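 Biochemical qHTS of compounds, final roughly 60 µM downward over six points, against 10 nM purified firefly luciferase using Km concentrations of substrates (10 uM D-luciferin, 10 uM ATP) in Tris acetate pH 7.5 buffer; luminescence output.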
# SMN2 splice up – increases expression of the SMN2 splice variant | actives 2.8% (n = 210,000) | HEK293 SMN2-luciferase splicing reporter, luminescence, 30-36 h | Potency, µM (titrated, usually from 46.1 µM), for inactives: top-dose activity change, positive = activation, actives largely listed as activators | AID 1458; further: % of control where 0% means no effect; nearly all actives have a fitted effect of over 55% in size
#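 HEK293 cells carry an SMN2 […]–luciferase reporter in which exon 7 inclusion puts luciferase in frame. Cells were plated 10-12 h before compound addition, then incubated 30-36 h at 37C. ONE-Glo luminescence was read; sodium butyrate at 4.5 mM final served as control.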
# Rab9 prom act – activators of Rab9 promoter | Huh7 Rab9 promoter-luciferase reporter, luminescence, 24 h | Potency, µM (highest dose often 9.22 µM), without a hit: at the highest dose activation, negative = inhibition, hits mostly activators | actives 2.8% (n = 320,000); further: % of control where 0% means no effect; nearly all actives have a fitted effect of over 60% in size
#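 Luminescence read-out: Huh7 cells stably expressing Rab9-luciferase, treated 24 h with compound at 37 °C, then lysed with luciferase reagent for 10 min at ambient before reading.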
# The depositor's hits bear a star; ? = inconclusive; . = not tested or not shown; [ ] = remark or other dose. A selection: hits, their analogues and other compounds. The true share with any hit is near 7.5%. The call rests on the fitted dose curve; in most records, active means well fitted curve in the direction sought with a large enough effect; inconclusive means small, poorly fitted or top-dose-only effect, or another doubt; inactive means no such curve, though single readings can be large; an effect the other way counts as inactive or inconclusive. Potency means the concentration at half of the fitted maximal effect.
SMILES,ELG1 genotox,KinaseGlo FLuc,NPC1 prom act,FLuc modulator,SMN2 splice up,Rab9 prom act
CNc1nnc(SCC(=O)c2cc(C)n(C3CC3)c2C)s1,?,.,?,.,.,3.55µM*
CCOC(=O)N1CCN(C(=O)Cc2ccccc2OC)CC1,0.3%,.,-0.3%,3.4%,.,4.5%
COc1ccc(C(=O)CC(=O)c2ccccc2O)cc1OC,?,-0.7%,10.6%,?,?,-3.6%[1.84 µM]
O=C1c2ccccc2C(=O)N1CCCc1c[nH]c2ccccc12,-2.3%,3.1%,2.9%,-17.7%,-0.3%,18.1%
COc1ccc(C(=O)NC(CCSC)C(=O)N2CCCCCC2)cc1 (stereo not drawn),0.7%,.,-1.9%,-0.3%,.,-3.8%
O=C(NCC1CCCN(C(=O)c2cscn2)C1)c1ccc(-c2ccccc2)cc1 (stereo not drawn),4.6%,-1.2%,-2.1%,16.9µM*,.,4.8%
O=C(O)Cc1ccc(C(=O)c2ccccc2F)s1,2.9%,0.3%,-4.5%,-5.1%,-12.6%,7.0%
COCCN(C(=O)c1cc(-c2ccncc2)nc2ccccc12)c1c(N)n(CC(C)C)c(=O)[nH]c1=O,1.6%,.,-1.9%,-0.1%,.,-9.9%
COc1cccc(-c2cc(C(=O)N3CCc4ccccc4C3)[nH]n2)c1,?,.,25.5%,10.7µM*,.,21.9%
CC1=C(C(=O)Nc2ccccc2)C(c2cccc(O)c2)n2nc(-c3ccccc3Cl)nc2N1 (stereo not drawn),.,.,.,-20.1%,16.2%,.
O=C(Oc1ccc(-c2cnc3ccccc3n2)cc1)c1ccc(Cl)c([N+](=O)[O-])c1,8.2µM*,-1.2%,11.7%,?,?,3.0%
Cc1ccc(-n2c(C)cc(C(=O)COC(=O)C3=NNC(=O)CC3)c2C)cc1,18.4%,-0.5%,-1.9%,16.9µM*,-25.2%,0.7%
Clc1cnc(N/N=C/c2ccco2)c(Cl)c1,?,-17.4%,1.41µM*,10.7µM*,5.62µM*,0.794µM*
Cc1cccc(-c2ccc(-c3cc(=O)oc4cc(C)cc(C)c34)cc2)c1,.,3.3%[39.9 µM],.,.,.,.
Cc1cccc(-n2cnc(C(=O)NC3CCCCCC3)c2)n1,?,-7.4%,2.51µM*,15.1µM*,?,3.55µM*
Cc1ccc(-c2nc(-c3ccccn3)no2)cc1,-7.2%,3.16µM*,-28.4%,0.0849µM*,.,0.0002µM*
O=C(Cn1sc2ccccc2c1=O)NC12CC3CC(CC(C3)C1)C2,1.0%,-1.1%,13.3%,7.57µM*,-16.0%,14.1%
CCN(CC)S(=O)(=O)c1ccc(C)c(C(=O)Oc2cccc(-c3cnc4ccccc4n3)c2)c1,15.0%,2.0%,?,-0.2%,17.8µM*,?
Brc1ccc(-c2nc3ccccn3c2Nc2ccc3c(c2)OCCO3)o1,.,.,.,13.5µM*,?,.
Cc1ccc(-c2nc(-c3ccncc3)no2)cc1Cl,?,.,2µM*,2.69µM*,.,3.16µM*
COc1cccc(/C=N/NC(=O)C[n+]2ccccc2)c1OC,-3.0%,-0.3%,0.2%,-0.8%,-5.7%,-2.7%
N/C(=N\OC(=O)c1ccc(Cl)cc1)c1ccn[nH]1,2.59µM*,.,1.26µM*,3.01µM*,.,1.58µM*
Cc1ccc(-n2cc(CNCCCn3cccn3)c(-c3cccc(C)c3)n2)cc1,0.9%,.,-4.1%,?,.,-3.9%
COc1ccc2cc(C#N)c(SCC(=O)N3CCCC3)nc2c1,?,-0.3%,-0.8%,-4.8%,19.3%,0.4%
Cn1c(CCNC(=O)c2ccco2)nc2cc(NC(=O)c3ccccc3)ccc21,15.1%,.,?,16.9µM*,.,?
SMILES,ELG1 genotox,KinaseGlo FLuc,NPC1 prom act,FLuc modulator,SMN2 splice up,Rab9 prom act
COC(=O)CC1C(=O)NCCN1Cc1cn(-c2ccc(C)cc2)nc1-c1cccc(C)c1 (stereo not drawn),-2.9%,1.1%,1.7%,16.9µM*,.,-2.9%
Cc1noc(-c2ccc(Cl)cc2)c1C(=O)O/N=C(\N)c1ccc(C(C)(C)C)cc1,-13.9%,.,-37.5%,-4.7%,.,-2.7%
CCc1nnc(NC(=O)c2ccc3c(=O)n4c(nc3c2)CCCCC4)s1,5.9%,.,13.0%,26.9µM*,.,26.6%
Cc1cccc(C(=O)Nc2ccc(C(=O)OCc3cc(=O)n4c(C)csc4n3)cc2)c1,.,.,.,-5.2%,.,.
Oc1ccc(/C=N/Nc2cccc3cccnc23)c(O)c1,6.51µM*,-11.5%,9.4%,4.78µM*,12.6µM*,3.16µM*
COc1ccc2nc(NC(=S)N(C)C)sc2c1,0.82µM*,-4.8%,0.708µM*,1.9µM*,-18.2%,0.631µM*
O=C(O)c1ccccc1CSc1nnc2c(n1)[nH]c1ccccc12,-0.3%,.,14.6%,21.3µM*,.,-3.5%
O=C(O)/C=C/C(=O)Nc1cccc2cccnc12,5.9%,.,2.2%,?,.,11.3%
CCOC(=O)c1ccc(-c2ccc(C=O)o2)cc1,?,.,?,23.9µM*,.,?
Cc1cc(NC(=O)c2ccccc2F)on1,?,-18.8%,19.1%,?,?,18.1%
COc1cccc(N2CCN(C(=O)c3ccc4nc(N5CCC(C)CC5)sc4c3)CC2)c1,?,.,?,9.53µM*,-25.2%,?
C=CCn1c(C)cc(C(=O)CSc2n[nH]c(N)n2)c1C,14.6µM*,-1.4%,23.8%,19µM*,?,19.1%
CC(C)OC(=O)c1cccc(-c2ccc(C=O)o2)c1,?,-0.5%,17.1%,?,12.6µM*,14.9%
CCN1CCCC1CNC(=O)c1ccc2c(c1)NC(=O)/C(=C\c1ccc(C)cc1)S2 (stereo not drawn),?,.,-0.1%,21.3µM*,.,-2.2%
O=C(Nc1cc2c(cc1C(=O)c1ccc(Br)cc1)OCCO2)c1ccc(Cl)cc1,.,.,.,-1.8%,10.2%,.
Cc1cc(F)ccc1S(=O)(=O)NCC(c1cccnc1)N1CCc2ccccc21 (stereo not drawn),-2.4%,.,-1.3%,0.5%,.,3.0%
CCc1ccc(NC(=O)c2sc3nc4n(c(=O)c3c2C)CCC4)cc1,8.9%,.,27.8%,15.1µM*,.,?
CCOC(=O)c1ccccc1NC(=O)CSc1nc2ncccc2[nH]1,.,.,.,-16.0%,.,.
COc1cccc(C(=O)Nc2ccccc2-c2nc3ccccc3s2)c1,.,.,.,-0.6%,9.2%,.
Cc1cc(NC(=O)COc2ccccc2C)no1,?,-2.8%,3.16µM*,16.9µM*,.,3.16µM*
CC(=O)c1ccccc1OC(=O)COc1ccc(Cl)cc1C,2.0%,0.9%,-4.0%,16.9µM*,0.0%,1.9%
COc1ccc2nc(NC(=O)CSc3nc4cccnc4n3C)sc2c1,-3.9%,1.7%,-4.0%,-3.3%,-43.1%,-0.9%
O=C(O)C(Cc1cn[nH]n1)=NO,-1.3%,.,-4.2%,1.8%,.,-1.8%
